Data taken from the supplement of paper PMC6555819.

Test system: PPARg DBDmut IVT, anti-PPARg (DBD mutation: PPARg1 K132A/R137A, NR concentration 270 nM)
Test: PBM binding z-score (relative to random genomic background probes); higher = stronger binding; sequences stand for … in GC…GCGATTGACAGCGTAGAATGAAGG
Summary of the method: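 Antibodies against each partner of ligand-free nuclear receptor dimers (one per run) detected binding on custom Agilent 4×180K protein-binding microarrays after 1 h incubation. The double-stranded probes had 34-nt variable regions carrying direct-repeat seeds, single-nucleotide variants, half-site ablations and random human genomic background sequences. Binding z-scores, from regression-normalized fluorescence, use the random background probes as reference.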

Row | Sequence | PBM binding z-score
1 | TCTCGGAGGACACGAAGGTCAGAGCCTTCCAGAG | -1.76
2 | ACAGACAGGTGAGTGAAGGTAACGCAGCTGGACG | -0.822
3 | AGTCAAAGTTCAGGACGAGGTATCGTAAAGCACG | 0.419
4 | TCTAGTTGGTCACGGCGGTCACACACGACGGGTA | 1.25
5 | ACTGACGGGTCAACGAGGTTATAGCACGCGTATA | 0.241
6 | TCGAGTAGGTTAGGGGCAATCAGAATGGCGTCGA | -0.163
7 | AGAATGAGGTTAAGATCAGCGAAACAGAATACAT | 0.858
8 | TCAGACAAGTGAAGGTAACTCAGGTACGCAGTCG | -0.174
9 | ACTATTAGTTGACTTAGGGCAACCGCTACGACGC | 0.674
10 | ATGTGTAGGTTAAGGGTCATTCAGGTTGGTTCGC | 1.87
11 | CAAACTCGGTCACGAAAGGTCAAAGTCGAATGAC | 0.821
12 | ATATATAGGTTACATCCGGGTCATTCAGGCTATG | 2.9
13 | AGAATGAGGTTACCAAAGATCATGGAAACGCTTG | 0.847
14 | TTACCAAGCTGAAAGGTCGTTGATGCACGCCTTG | -0.623
15 | CTCGAAAGGTCGTGCTCAGCTGAGTATACCAAAC | 0.618
16 | ACCGAAAGGTCGACGAGGTGAGTATACACCGTTT | 0.38
17 | AGCATGAGGTTATTAAGATCAGGGAATTGCGGTC | -0.586
18 | AGAACGAGGGCAATGATTTGATAGCACGGGTGGC | 0.14
19 | TCATATAGGTAATACAGGTGACAGTCGGCATCTA | 1.53
20 | CCTAGCAGGCCAATCTGGGCCACTCAAGGCTTGA | -1.73

Row | Sequence | PBM binding z-score
21 | CCAAACAGGTGAGAAGGTAACTCAGCCTCGATTA | -0.155
22 | GTTAGTTGGTCAGTAAAAGGTCACACACCGGTCG | 0.79
23 | TCATATAGGTAAATGCTAGGGGAAAGTCCGATCT | 1.29
24 | CCTTACGGTTCACTCCAGGTTATAGCATCGGAGT | 1.01
25 | ACTAGCAGGCCAAGTTTGGGTCTCTCAAACAAAG | -0.788
26 | TCGACTAGGTTAGTCGGGGCATTCAGCCAACATA | -0.496
27 | ATCTCTAGGTAACGAAGTTCAGTGAATGCCGAAC | 0.901
28 | CATACAGGGTCAGCCAGGCCAGAGTAGGGACGGC | 0.692
29 | ATATGAAGGTTAGCTGGGGTCATTCAGACTAGGC | 1.21
30 | ATCTCTAGGTAAAGATAGTTCAGCGAATGCAAAT | 1.31
31 | TATACAGGGTCAAAGCCCAGAGTACGAATGTCGA | 1.86
32 | TCTGCTAAGTCAACGATGGTCAGCTAATCTGCTA | -0.943
33 | ATATGTAGGTTACATCCGGGTTATTCAGGCTATG | 2.37
34 | CCTATTACTTGACCATAAGGGCAACCGAAGCTCG | 1.09
35 | CCTATTAGTTGACCATAAGGGCGACCGAAGCTCG | 0.933
36 | TCTAGTTGGTCACTGAGGTCACACACGACGGGTA | 2.11
37 | TCTGCTAGGTCAACGATGGTCAGCTCATCTGCTA | -0.236
38 | AGAATGAGGTTATACGCAGATCAGGGAAGAAAGT | 0.997
39 | TCTATTAGTTGTTTAGGGCAACCGAAACAGCGGA | 0.951
40 | CCCGACAGGTGAAAGGTAACTCAGTCTGGTACGC | -0.825
